# Data from PubChem BioAssay (NCI).
# Compounds without any hit were thinned out: in the full panel of roughly 83,000, 20% have a hit.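 Growth was measured after 48 h exposure to one concentration of compound in 96-well plates. Values under 10 count as active.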 The source made the active and inactive calls.
# System: HL-60(TB) leukemia
# Assay: NCI-60 one-dose screen, 48 h (100 = growth as untreated, 0 = no growth, -100 = all killed)
# Conditions: 10 µM unless noted
row,SMILES,growth
1,Cc1cc(O)ccc1O,-14.1% (active)
2,C=C(C)[C@@H]1CC[C@]2(C(=O)N3CCN(C)CC3)CC[C@]3(C)[C@H](CC[C@@H]4[C@@]5(C)C/C(=C/c6ccncc6)C(=O)C(C)(C)[C@@H]5CC[C@]43C)[C@@H]12,-21.7% (active)
3,CCC1(CC)NC(=O)c2c(c3ccc(Cl)c(Cl)c3n2C)C1C#N (stereo not drawn),91.3% (inactive)
4,Clc1ccc(-n2ncc3c(NCCCN4CCOCC4)ncnc32)cc1,86% (inactive)
5,O=C(CCl)Oc1ccc(-c2ccccc2)c(Br)c1,105% (inactive)
6,O=[N+]([O-])c1ccc(O)c(-c2nc3ccccc3s2)c1,52.8% (inactive)
7,Cc1cc(Cl)nc(N2CCN(CCNc3ccnc4cc(Cl)ccc34)CC2)n1,27.8% (inactive)
8,c1ccc(C2CC(c3cccc(Nc4ccncc4)c3)=NN2c2ccccc2)cc1 (stereo not drawn),-8.94% (active)
9,COc1cc2c(cc1OC)C(=O)/C(=C/c1cc(C)c(O)c(C)c1)S2,-3.56% (active)
10,CC(C)(C)[Si](C)(C)OC1[C@@H](CNC(=O)NC(=O)NC(N)=O)O[C@@H](n2cnc3c(NC(=O)Nc4ccccc4)ncnc32)[C@H]1O[Si](C)(C)C(C)(C)C (stereo partly drawn),86.3% (inactive)
11,CCOC(=O)c1cc2oc(/C=C/c3cc(=O)c4cc(Cl)ccc4o3)cc2[nH]1,93% (inactive)
12,CC(C)(C)c1ccc(S(=O)(=O)N[C@H]2CC[C@H]3[C@@H]4CCc5cc(O)c([N+](=O)[O-])cc5[C@H]4CC[C@]23C)cc1,60.7% (inactive)
13,COc1ccc(-c2c3c(nc4n[nH]c(-c5ccc(Cl)cc5)c24)-c2ccccc2C(=O)C3=O)cc1,11.7% (inactive)
